Source: PubChem
KDM5B inh: inhibitors of human KDM5B histone demethylase | KDM5B demethylase, FDH-coupled NADH fluorescence (FDH is formaldehyde dehydrogenase) | Q9UGL1 | Potency, µM (top dose mostly 57.7 µM), actives largely listed as inhibitors | 220,000 tested, 2.6% active; active = well fitted inhibition curve with a large enough effect; note: 0% is about no effect; nearly all actives have a fitted effect of over 70% in size
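KDM5BΔAP (200 nM final) in 50 mM HEPES pH 7.5, 0.01% Tween-20 was preincubated 10 min at RT with compound over a concentration range. Substrate mix (H3K4me3 12.5 µM, α-KG 25 µM, Fe²⁺, ascorbate, NAD⁺, FDH) was added, and NADH fluorescence change over 30 min gave dose-response curves.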
An asterisk follows results filed as active. Shown is part of a subset that was picked to be rich in hits. Potency is the fitted concentration of half-maximal effect.

Screening COCC1CN(C)CC12CCN(Cc1ccncc1F)CC2 (stereo unspecified) returned KDM5B inh inactive.
For N#Cc1cccc(-c2ccc3n(c2=O)C[C@H]2C[C@@H]3CN(C(=O)c3ccc(F)cc3)C2)c1 the results were KDM5B inh 31.6µM*.
COc1ccc(S(=O)(=O)NC[C@H]2C[C@@H]3CCN2C[C@@H]3CN2CCC(Cc3ccccc3)CC2)cc1 was read as KDM5B inh inactive.
`N#CC1(c2ccccc2)CCN(C(=O)C2CCN(C(=O)C3CC3)CC2)CC1` gave KDM5B inh inactive.
Screening C=C[C@H]1CN2CC[C@H]1C[C@@H]2CNS(=O)(=O)c1ccc(C)cc1 returned KDM5B inh inactive.
`N#CC(C#N)=Cc1cccn1-c1ccc(Br)cc1` gave KDM5B inh inactive.
CCCNC(=O)OC[C@H]1C[C@@H]2CCN1C[C@@H]2c1cc(-c2ccc(OC)cc2)nn1C was read as KDM5B inh inactive.
CN1CCN(C(=O)COc2ccc3ccccc3c2)CC1 was read as KDM5B inh inactive.
Screening O=C(CSC1c2ccccc2Sc2ccccc21)Nc1ccc(C(=O)O)cc1 returned KDM5B inh inactive.
For CN1CCN2C(=O)N(c3ccccc3)C[C@H]2C1 the results were KDM5B inh inactive.
`CN1c2cccnc2CN(C2COC2)CC[C@H]1CO` gave KDM5B inh inactive.
`Cc1cc2ccccc2n1CC(=O)NCC1(CC(=O)O)CCCCC1` gave KDM5B inh inactive.
For COc1cc(C2SCC(=O)Nc3[nH]ncc32)ccc1OCC(C)C (stereo unspecified) the results were KDM5B inh inactive.
N#Cc1cccc(-c2ccc3n(c2=O)C[C@H]2C[C@@H]3CN(C(=O)CSCC(=O)O)C2)c1 was read as KDM5B inh 35.5µM*.
CN1CCN(C(=O)Cc2c[nH]c3ncc(-c4cccc(OC(F)(F)F)c4)cc23)CC1 was read as KDM5B inh 35.5µM*.
For CCN(CC)C(=O)c1ccc(N2C(=O)CCS2(=O)=O)cc1Cl the results were KDM5B inh inactive.
For OC(CN(Cc1ccccc1)Cc1ccccc1)c1ccc2cc[nH]c2c1 (stereo unspecified) the results were KDM5B inh inactive.
O=C(NC1CCCCC1)N1C[C@@H]2C[C@H](C1)c1ccc(C3CCCCC3)c(=O)n1C2 was read as KDM5B inh 39.8µM*.
COc1ccc2c(C)c(C(=O)N3CCC(C#N)(c4ccccc4)CC3)oc2c1 was read as KDM5B inh 20µM*.
Screening CCN1CCN(C(=O)Cc2c[nH]c3ccccc23)CC1 returned KDM5B inh inactive.
Nc1cccc(-c2cn(C[C@H]3CC4CCN3C[C@@H]4C(=O)NC3CCCCC3)nn2)c1 (stereo partly specified) was read as KDM5B inh inactive.
Screening CCOC(=O)C1=C(C)OC(N)=C(C(=O)OC)C12C(=O)Nc1cc(Br)ccc12 (stereo unspecified) returned KDM5B inh inactive.
`CCOc1ccc(C(=O)N2CCC3(CC2)NCc2ccccc2-n2ccnc23)cc1` gave KDM5B inh inactive.
Screening N#Cc1ccc(NC(=O)CCC2CCCC2)cc1Cl returned KDM5B inh inactive.
For CC(C)CNC(=O)CN1CCN(C(=O)Cc2c[nH]c3ccccc23)CC1 the results were KDM5B inh inactive.
O=C(COc1ccc2c(-c3ccccc3)cc(=O)oc2c1)N1CCN(CCO)CC1 was read as KDM5B inh inactive.
Cc1ccccc1-c1ccc2n(c1=O)C[C@H]1C[C@@H]2CN(C(=O)NC2CCCCC2)C1 was read as KDM5B inh 35.5µM*.
Screening Cc1ccc2c(n1)N(C)[C@H](CO)CCN(C1COC1)C2 returned KDM5B inh 31.6µM*.
Screening CN(C)C(=O)Oc1ccc2c(=O)c(-c3ccccc3)coc2c1 returned KDM5B inh inactive.
For CC(C)(C)C(=O)NC(Sc1nccc(SC(NC(=O)C(C)(C)C)C(Cl)(Cl)Cl)n1)=C(Cl)Cl (stereo unspecified) the results were KDM5B inh inactive.
`Cc1ccc2c(n1)N(C)[C@H](CO)CCN(CCC(C)C)C2` gave KDM5B inh 31.6µM*.
`Cn1nc(C2CCCCC2)cc1[C@H]1CN2CC[C@H]1C[C@@H]2CNC(=O)NCc1ccccc1` gave KDM5B inh inactive.
O=[S+]1([O-])NC2(CCN(CC3CCCCC3)C2)COc2ccncc21 (stereo unspecified) was read as KDM5B inh inactive.
`Cc1nn(C)c(C)c1C1SCC(=O)Nc2c1c(C)nn2-c1ccccc1` (stereo unspecified) gave KDM5B inh inactive.
For N#CC1(c2ccccc2)CCN(C(=O)c2cccc(-n3cnnc3)c2)CC1 the results were KDM5B inh inactive.
Screening O=C(Cc1c[nH]c2ccccc12)N1CCN(CC(=O)N2CCCC2)CC1 returned KDM5B inh inactive.
For CC(=O)C1=C(C)OC(N)=C(C(=O)OCc2ccccc2)C12C(=O)Nc1ccccc12 (stereo unspecified) the results were KDM5B inh inactive.
For O=C(Cc1c[nH]c2ncc(-c3cccnc3)cc12)N1CCN(Cc2ccccc2)CC1 the results were KDM5B inh inactive.
COCC1CN(C2CCC2)CC12CCN(Cc1cccnc1)CC2 (stereo unspecified) was read as KDM5B inh 28.2µM*.
For COc1ncccc1-c1cnc2[nH]cc(CC(=O)N3CCN(C)CC3)c2c1 the results were KDM5B inh 35.5µM*.
Screening CCCCc1c(C)nc(N2CCN(C)CC2)[nH]c1=O returned KDM5B inh inactive.
For COc1cc2c(cc1-c1cccnc1OC)NC(=O)C21CCN(C(C)=O)CC1 the results were KDM5B inh inactive.
`COCC1CN(C)CC12CCN(Cc1cccc(OC)n1)CC2` (stereo unspecified) gave KDM5B inh inactive.
`Cc1nc(-c2ccccc2)cc([C@H]2CN3CC[C@H]2C[C@@H]3CNS(=O)(=O)Cc2ccccc2)n1` gave KDM5B inh inactive.
Screening COc1ccc(-c2ccc(=O)n3c2[C@@H]2C[C@@H](CN(C(=O)NC4CCCCC4)C2)C3)cc1 returned KDM5B inh inactive.
Screening CN1CCN(C(=O)Cc2c[nH]c3ncc(-c4ccccc4Oc4ccccc4)cc23)CC1 returned KDM5B inh 39.8µM*.
Screening Cn1nc(-c2ccc(F)cc2)cc1[C@H]1CN2CC[C@H]1C[C@@H]2CNC(=O)Nc1cccc(C#N)c1 returned KDM5B inh inactive.
`CN1CC2(c3ccccc3)CN(C)CC(c3ccccc3)(C1)C2=O` gave KDM5B inh inactive.
For O=C(NCc1ccc2c(c1)OCO2)[C@H]1CN2CCC1C[C@@H]2Cn1cc(-c2cccc(O)c2)nn1 (stereo partly specified) the results were KDM5B inh inactive.
For O=C(Nc1ccccc1)N1C[C@@H]2C[C@H](C1)c1c(-c3cncnc3)ccc(=O)n1C2 the results were KDM5B inh inactive.
`O=C(Nc1ccccc1)c1cn(Cc2ccccc2)nn1` gave KDM5B inh inactive.
FC(F)CN1CCNCC1 was read as KDM5B inh inactive.
`O=C(Nc1ccc2n(c1=O)C[C@H]1C[C@@H]2CN(C(=O)NC2CCCCC2)C1)c1ccccn1` gave KDM5B inh inactive.
For C#CCN(C)C[C@H]1CN2CC[C@H]1C[C@@H]2CNC(=O)NC(C)C the results were KDM5B inh inactive.
`N#Cc1cccc(-c2ccc3n(c2=O)C[C@H]2C[C@@H]3CN(C(=O)Nc3ccccc3)C2)c1` gave KDM5B inh 35.5µM*.
